Hits are enriched below; roughly 8.3% of the tested compounds scored in any of these assays.
HCMV antiviral – blocks human cytomegalovirus replication. hit rate 4.5% among 410,000. activity change, negative = inhibition, % at 57.5 µM. AID 1259415. HFF cells, HCMV-luciferase reporter, 72 h; active compounds read low; in the data active = activity change below about -60%; inconclusive = no clear call, values can overlap the other calls; inactive = above about -39%
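HFF cells seeded 16 h at 37C, treated with compounds, infected with luciferase-reporter HCMV at MOI 1 PFU/cell; luciferase read at 72 h post infection, normalized to buffer-only and Salinomycin controls.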
FMDV antiviral – blocks foot and mouth disease virus. AID 1159524. hit rate 1.2% among 410,000. FMDV antiviral cell-based qHTS. Potency, µM (top dose mostly 57.9 µM), most hits filed as inhibitors; calls by dose curve; tested in HEK293T cells; also: read-out not given here; nearly all actives have a fitted effect of over 45% in size
LASV entry inh – inhibitors of Lassa virus binding or cell entry. AID 540256. Potency, µM (doses to about 37.9 µM), usual class: inhibitors. hit rate 1.2% among 300,000. Lassa virus pseudotype entry inhibition, cell reporter; calls by dose curve; tested in HEK293 cells; also: nearly all actives have a fitted effect of over 50% in size
MARV entry inh – Marburg virus entry inhibition; Marburg virus pseudotyped entry inhibition, cell reporter; hit rate 1.8% among 300,000; AID 540276; Potency, µM (doses to about 37.8 µM), hits mostly inhibitors; calls by dose curve; tested in HEK293 cells
HCV inhibitor – blocks hepatitis C virus; Potency, µM (series often up to 41.8 µM), most hits filed as inhibitors; Huh7.5.1 HCVcc-Cre infection, luciferase reporter, 44 h; hit rate 3.4% among 340,000; AID 651820
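Infectious HCVcc-Cre (~0.5 moi) was added to cells just after compound, with cells seeded 4 h earlier at 1,000 per well. Luciferase activity after 44 h culture reported infection; substrate was incubated 15 min at room temperature before reading.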
Giardia FBPA inh-1 – inhibitors of Giardia lamblia fructose-1,6-bisphosphate aldolase. purified Giardia FBPA. hit rate 0.71% among 290,000. Potency, µM (top dose mostly 59.6 µM), hits mostly inhibitors; also: nearly all actives have a fitted effect of over 55% in size
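40 nM FBPA preincubated 10 min at RT with compound (up to 57.5 uM final), then substrate plus GAPDH/TPI/NAD/arsenate coupling and diaphorase/resazurin added. Fluorescence read after 20 min at RT, 525/598 nm.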
Giardia growth – inhibitors of Giardia lamblia growth. Giardia lamblia trophozoite growth inhibition. hit rate 5% among 1,500. shares compounds with Giardia FBPA inh-1. AID 2785. Potency, µM (top dose mostly 57.5 µM), hits mostly inhibitors;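 also: trophozoites exposed to compound for 48 h at 37 °C; nearly all actives have a fitted effect of over 70% in size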
Mammalian tox – mammalian cytotoxicity of Giardia aldolase inhibitor hits. hit rate 4% among 1,500. Potency, µM (series often up to 57.5 µM), most hits filed as inhibitors. AID 2786. mammalian cell viability counter-screen, qHTS. shares compounds with Giardia FBPA inh-1;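 also: Chinese hamster ovary cells used as mammalian cytotoxicity surrogate; viability measured as cellular ATP by luminescence; compound exposure lasted 48 h before reading; nearly all actives have a fitted effect of over 60% in size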
Giardia FBPA inh-2 – confirmation of Giardia fructose-bisphosphate aldolase inhibitors. hit rate 5% among 1,500. purified Giardia aldolase enzyme activity, qHTS. shares compounds with Giardia FBPA inh-1. Potency, µM (titrated, usually from 57.5 µM), usual class: inhibitors; also: nearly all actives have a fitted effect of over 45% in size
Rabbit aldolase – rabbit FBP aldolase inhibition by Giardia aldolase hits | AID 2794 | Potency, µM (titrated, usually from 57.5 µM), most hits filed as inhibitors | shares compounds with Giardia FBPA inh-1 | Rabbit muscle FBPA enzyme inhibition, selectivity counter-screen | hit rate 4% among 1,500; also: nearly all actives have a fitted effect of over 60% in size
Target sequence (P00883 whole entry, looked up): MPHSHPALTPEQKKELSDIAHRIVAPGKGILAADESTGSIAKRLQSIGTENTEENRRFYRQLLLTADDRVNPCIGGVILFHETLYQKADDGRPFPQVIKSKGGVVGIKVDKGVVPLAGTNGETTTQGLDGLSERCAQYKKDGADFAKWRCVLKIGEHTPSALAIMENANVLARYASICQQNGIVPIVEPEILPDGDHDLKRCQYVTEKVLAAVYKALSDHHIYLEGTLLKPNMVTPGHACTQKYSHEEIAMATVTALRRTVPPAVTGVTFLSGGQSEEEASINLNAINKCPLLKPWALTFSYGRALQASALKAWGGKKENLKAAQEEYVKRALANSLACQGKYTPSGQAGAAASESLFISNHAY
GAPDH coupling – GAPDH inhibition flagged for Giardia aldolase hits; Potency, µM (top dose mostly 57.5 µM), most hits filed as inhibitors; GAPDH coupling enzyme counterscreen, biochemical, qHTS; hit rate 6% among 1,500; shares compounds with Giardia FBPA inh-1; also: nearly all actives have a fitted effect of over 55% in size
Each line names hits and unclear results; the compound was inactive in the other large screens (follow-up assays come after a bar, where shown); [ ] = dose if it differs, or a comment. Unless noted, calls follow the shape of the dose curve; as a rule, active = well fitted curve in the direction sought with a large enough effect; inconclusive = small, poorly fitted or top-dose-only effect, or another doubt; inactive = no such curve, though single readings can be large; an effect the other way counts as inactive or inconclusive.

CCN1CCN(CCCOc2ccccc2-c2ccccc2)CC1	HCMV antiviral inconclusive, LASV entry inh inconclusive, MARV entry inh inconclusive, HCV inhibitor inconclusive, Giardia FBPA inh-1 inconclusive
COc1ccc(OCc2cc(C(=O)N3CCCC(CO)C3)no2)c2ccccc12 (centres undefined)	HCV inhibitor inconclusive (no result: Giardia FBPA inh-1)
O=C1CCC2CCCCC2O1 (centres undefined)	none (no result: HCMV antiviral, FMDV antiviral, LASV entry inh, HCV inhibitor, Giardia FBPA inh-1)
CC(C)[C@@H](CC(=O)N[C@@H]1CCCC[C@H]1C(=O)N[C@H](CC(=O)N[C@@H](CCC(=O)O)CC(=O)O)Cc1ccccc1)NC(=O)C[C@H](Cc1ccccc1)NC(=O)[C@@H]1CNCC[C@H]1N	none (no result: HCMV antiviral, FMDV antiviral, LASV entry inh, MARV entry inh, HCV inhibitor)
Nc1nc(=S)c2ncn([C@H]3O[C@@H](CO)[C@@H](O)[C@@H]3O)c2[nH]1	Giardia FBPA inh-1 5.6µM (no result: HCMV antiviral, FMDV antiviral, LASV entry inh, MARV entry inh, HCV inhibitor) | Giardia growth inactive | Mammalian tox 5µM | Giardia FBPA inh-2 inactive | Rabbit aldolase inactive | GAPDH coupling inactive
CNc1nc(-c2ccccc2)[n+](-c2ccc(C)cc2)s1	HCV inhibitor inconclusive, Giardia FBPA inh-1 13µM | Giardia growth inconclusive | Mammalian tox inactive | Giardia FBPA inh-2 inconclusive | Rabbit aldolase 10µM | GAPDH coupling inactive
CC(C)NC(=O)N1CC2(CCN(C(=O)c3cc(C(F)(F)F)cc(C(F)(F)F)c3)CC2)C1	none (no result: HCMV antiviral, LASV entry inh, MARV entry inh, HCV inhibitor)
O=C(N/N=C/c1cc(Br)c(Br)o1)c1ccc2c(c1)OCCO2	MARV entry inh inconclusive, HCV inhibitor inconclusive, Giardia FBPA inh-1 13µM | Giardia growth inactive | Mammalian tox inactive | Giardia FBPA inh-2 inactive | Rabbit aldolase inactive | GAPDH coupling inactive
COC(=O)c1ccc(C(=O)OC)c(NC(=O)CSc2cccc[n+]2[O-])c1	HCMV antiviral inconclusive, FMDV antiviral inconclusive, Giardia FBPA inh-1 11µM (no result: LASV entry inh) | Giardia growth inactive | Mammalian tox inconclusive | Giardia FBPA inh-2 inactive | Rabbit aldolase inactive | GAPDH coupling inactive
Cn1nc(CC(=O)N2CCN(c3ccccc3)CC2)c2ccccc2c1=O	FMDV antiviral inconclusive, LASV entry inh inconclusive, MARV entry inh inconclusive
O=C(CSc1n[nH]c(-c2cccnc2)n1)Nc1ccc(Br)cc1	Giardia FBPA inh-1 14µM | Giardia growth inconclusive | Mammalian tox inactive | Giardia FBPA inh-2 inactive | Rabbit aldolase inactive | GAPDH coupling inactive
C=CCn1c(-c2cccs2)nc2nc3ccccc3nc21	none
O=c1ccc2cc3c([nH]c4ccc(Br)cc43)oc-2c1O	Giardia FBPA inh-1 14µM (no result: FMDV antiviral, LASV entry inh) | Giardia growth inactive[10.4 µM] | Mammalian tox inactive | Giardia FBPA inh-2 10µM | Rabbit aldolase 8.9µM | GAPDH coupling 10µM
COc1cccc(C(=O)NC(=S)Nc2ccccc2N2CCCCC2)c1	FMDV antiviral inconclusive, HCV inhibitor inconclusive, Giardia FBPA inh-1 16µM (no result: LASV entry inh, MARV entry inh) | Giardia growth inconclusive | Mammalian tox inactive | Giardia FBPA inh-2 inactive | Rabbit aldolase inactive | GAPDH coupling inactive
O=C(O)CC1S/C(=N/N=C/c2ccccn2)NC1=O (centres undefined)	Giardia FBPA inh-1 18µM (no result: LASV entry inh, MARV entry inh) | Giardia growth inactive | Mammalian tox inactive | Giardia FBPA inh-2 inactive | Rabbit aldolase inactive | GAPDH coupling inactive
CCCCc1nc2ccccc2c(NC(=O)CNC(C)(C)C)c1CCC	HCV inhibitor inconclusive, Giardia FBPA inh-1 inconclusive
O=C(Cc1c(F)cccc1Cl)NNC(=S)Nc1ccc(S(=O)(=O)Nc2ncccn2)cc1	Giardia FBPA inh-1 14µM (no result: LASV entry inh, MARV entry inh) | Giardia growth inactive[10.4 µM] | Mammalian tox inactive | Giardia FBPA inh-2 inactive | Rabbit aldolase inactive | GAPDH coupling inactive
COc1ccc(/C(C)=N/NC(=O)CNC(=O)COc2ccccc2)c(OC)c1	none

Screens deposited in PubChem BioAssay by National Center for Advancing Translational Sciences (NCATS).
